Values joined by “and” are separate entries in the source; they are usually repeats but may differ in a detail not shown here. Identical values can stand only once. In all, about 5,500 compounds went through this assay and about 2,000 (36%) were called active. Roughly 18% stayed inconclusive and do not appear here. Cut-off read from the data, not from the text of the source: active = normalized growth mostly below about 0.91 (no sharp cut-off); inconclusive = no clear call, values can overlap the other calls; inactive = mostly above about 0.92. Some of the results follow.
Assay: chemical genetic growth profiling, strain panel (AID 1159580);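 note: tested at 20 µM; growth read once vehicle control cultures reached saturation at 30 °C; 1 = growth at the plate median or of vehicle wells; lower values mean less growth of the strain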
Conditions: S. cerevisiae deletion strains, growth OD

Measured: normalized growth

COc1ccc2c3c([nH]c2c1)C(C)=NCC3
inactive: locus YAL013W, strain DEP1, hits give low values 1.01 | locus YAL021C, strain ccr4, hits give low values 0.997 | locus YAL026C, strain drs2, hits give low values 1.02 | locus YAL030W, strain snc1, hits give low values 1.01 | locus YBL061C, strain skt5, hits give low values 1.01 | locus YBR009C, strain hhf1, hits give low values 0.989 | locus YBR021W, strain FUR4, hits give low values 1.01 | locus YBR023C, strain chs3, hits give low values 0.999 | locus YBR171W, strain sec66, hits give low values 1.01 | locus YBR229C, strain ROT2, hits give low values 1 | locus YBR231C, strain swc5, hits give low values 0.997 | locus YBR279W, strain paf1, hits give low values 1.01 | locus YCL016C, strain dcc1, hits give low values 1 | locus YCL029C, strain bik1, hits give low values 0.984 | locus YCL069W, strain vba3, hits give low values 1.01 | locus YCR088W, strain abp1, hits give low values 1.01 | locus YDL005C, strain med2, hits give low values 0.99 | locus YDL035C, strain GPR1, hits give low values 1.02 | locus YDL040C, strain nat1, hits give low values 0.986 | locus YDL074C, strain BRE1, hits give low values 1 | locus YDL101C, strain DUN1, hits give low values 1.01 | locus YDL134C, strain PPH21, hits give low values 1 | locus YDL185W, strain tfp1, hits give low values 0.975 | locus YDL192W, strain arf1, hits give low values 0.993 | locus YDR001C, strain nth1, hits give low values 1.02 | locus YDR069C, strain doa4, hits give low values 0.992 | locus YDR101C, strain arx1, hits give low values 0.986 | locus YDR137W, strain rgp1, hits give low values 1.01 | locus YDR150W, strain NUM1, hits give low values 1.01 | locus YDR159W, strain sac3, hits give low values 1 | locus YDR162C, strain NBP2, hits give low values 1 | locus YDR195W, strain ref2 0.954 | locus YDR297W, strain sur2, hits give low values 0.991 | locus YDR318W, strain mcm21, hits give low values 0.983 | locus YDR334W, strain swr1, hits give low values 1.01 | locus YDR335W, strain msn5, hits give low values 1.01 | locus YDR388W, hits give low values 0.983 | locus YDR392W, strain spt3, hits give low values 1.01 | locus YDR502C, strain sam2, hits give low values 0.989 | locus YEL003W, strain gim4, hits give low values 1 | locus YEL037C, strain rad23, hits give low values 1 | locus YEL061C, strain CIN8 (second series), hits give low values 1.03 | locus YEL061C, strain CIN8, hits give low values 1.01 | locus YER015W, strain faa2, hits give low values 0.988 | locus YER016W, strain bim1, hits give low values 1 | locus YER110C, hits give low values 0.981 | locus YER111C, strain swi4, hits give low values 0.993 | locus YER155C, strain BEM2 (second series), hits give low values 0.98 | locus YER155C, strain BEM2, hits give low values 1.01 | locus YER167W, strain BCK2, hits give low values 1.01 | locus YFR010W, strain ubp6, hits give low values 0.999 | locus YGL078C, strain dbp3, hits give low values 0.987 | locus YGL086W, strain mad1, hits give low values 0.991 | locus YGL167C, strain pmr1, hits give low values 0.993 | locus YGL173C, strain kem1, hits give low values 0.984 | locus YGL227W, strain vid30, hits give low values 1 | locus YGL240W, strain doc1, hits give low values 1.01 | locus YGL248W, strain PDE1, hits give low values 1 | locus YGL253W, strain hxk2, hits give low values 1.03 | locus YGR078C, strain PAC10, hits give low values 1 | locus YGR135W, strain pre9, hits give low values 0.988 | locus YGR229C, strain SMI1, hits give low values 1.03 | locus YGR252W, strain gcn5, hits give low values 0.963 | locus YHR013C, strain ard1, hits give low values 0.948 | locus YHR027C, strain rpn1, hits give low values 1.01 | locus YHR030C, strain SLT2, hits give low values 1.01 and 0.978 | locus YHR079C, strain IRE1 (second series), hits give low values 0.992 | locus YHR079C, strain IRE1, hits give low values 1 | locus YHR094C, strain hxt1, hits give low values 0.991 | locus YHR129C, strain ARP1, hits give low values 0.999 | locus YHR142W, strain chs7, hits give low values 1.01 | locus YHR200W, strain rpn10, hits give low values 0.982 | locus YIL066C, strain RNR3, hits give low values 1.01 | locus YIL073C, strain SPO22, hits give low values 1.03 | locus YIL125W, strain kgd1, hits give low values 0.988 | locus YIR030C, strain dcg1, hits give low values 0.988 | locus YJL092W, strain hpr5, hits give low values 1.02 | locus YJL095W, strain BCK1 (second series), hits give low values 1 | locus YJL095W, strain BCK1, hits give low values 1.02 and 0.991 | locus YJL115W, strain asf1, hits give low values 0.994 | locus YJL129C, strain trk1, hits give low values 1.02 | locus YJL134W, strain LCB3, hits give low values 1 | locus YJL154C, strain vps35, hits give low values 1 | locus YJL164C, strain tpk1, hits give low values 1 | locus YJL166W, strain qcr8, hits give low values 1 | locus YJL168C, strain set2, hits give low values 0.986 | locus YJL187C, strain SWE1 (second series), hits give low values 1.01 | locus YJL187C, strain SWE1, hits give low values 0.993 | locus YJR043C, strain POL32, hits give low values 0.982 | locus YJR066W, strain TOR1, hits give low values 0.929 | locus YJR075W, strain HOC1, hits give low values 1.01

Source: PubChem BioAssay AID1159580 (chemical genetic matrix, 2015)
